Assay results reported in PubChem BioAssay (NCI).
About 83,000 compounds went through this panel and 20% of them were active in at least one assay; those are over-represented in the sample as a whole.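 The test compound was applied at a single concentration to cells in 96-well plates for 48 hours, and percent growth was recorded.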 Unmarked numbers belong to inactive results. Calls of active or inactive are those of the source. How the source made its calls: active means growth percent below 10; inactive means the rest.

How the values were obtained:
Assay in all cases: NCI-60 one-dose screen, 48 h (100 = growth as untreated, 0 = no growth, -100 = all killed)
Settings in all cases: 10 µM
[1] = test system: SN12C renal
[2] = test system: UO-31 renal
[3] = test system: TK-10 renal
[4] = test system: ACHN renal
[5] = test system: CAKI-1 renal
[6] = test system: A498 renal
[7] = test system: CCRF-CEM leukemia
[8] = test system: MOLT-4 leukemia
[9] = test system: SR leukemia
[10] = test system: RPMI-8226 leukemia
[11] = test system: OVCAR-8 ovarian
[12] = test system: OVCAR-5 ovarian
[13] = test system: OVCAR-4 ovarian
[14] = test system: SK-OV-3 ovarian
[15] = test system: IGROV1 ovarian
[16] = test system: OVCAR-3 ovarian
[17] = test system: HS 578T breast
[18] = test system: NCI/ADR-RES ovarian
[19] = test system: T-47D breast

SMILES | growth [1] | growth [2] | growth [3] | growth [4] | growth [5] | growth [6] | growth [7] | growth [8] | growth [9] | growth [10] | growth [11] | growth [12] | growth [13] | growth [14] | growth [15] | growth [16] | growth [17] | growth [18] | growth [19]
O=C(Nc1cccc(-n2cc(-c3ccncc3)c(-c3ccc(O)c(Cl)c3)n2)c1)c1ccc(Cl)c(Cl)c1 | 70.9% | 36.3% | 104% | 49% | 13% | 74.6% | 33% | 45.8% | 15.1% | 18.1% | 35.7% | 109% | 67% | 80.9% | 60.7% | 81.7% | 53.8% | 49.6% | 36%
Nc1c(C(=O)Nc2ccccc2)sc2nc3c(cc12)CCCC3 | 40.1% | 44.7% | 71.7% | 51.5% | 26.7% | -8.95% (active) | 13.1% | 15.7% | 10.8% | 15.4% | 33.6% | 62% | 49.9% | 24.7% | 30.5% | -13.7% (active) | 36.8% | 20.4% | 47.3%
O=C1/C(=C/c2ccc([N+](=O)[O-])s2)Oc2ccccc21 | -23.1% (active) | -78.1% (active) | -21.5% (active) | -55.3% (active) | -26.8% (active) | 97.9% | -13% (active) | -6.14% (active) | 7.01% (active) | 0.673% (active) | 2.43% (active) | -56.7% (active) | -86.7% (active) | 12.3% | -72.5% (active) | -60.8% (active) | 25.7% | 12.3% | 2.78% (active)
COC(=O)C1=NNC(=S)N(c2cc(C)[nH]n2)C(=O)C1 | 96.3% | 76.5% | 114% | 107% | 92.5% | 81.8% | 91.8% | 84.1% | 86.3% | 98.5% | 101% | 108% | 104% | 97.9% | 99.9% | 108% | 105% | 99% | 90.2%
COc1ccc(Cn2c(C(N)=O)cc3c2-c2nc(N)ncc2CCC3)cc1 | 106% | 82.6% | 108% | 97.1% | 105% | 76.2% | 95.8% | 108% | 108% | 85.5% | 98.6% | 87.7% | 99.7% | 104% | 101% | 107% | 91.3% | 110% | 104%
CCOC(=O)N1C/C(=C/c2ccc(OC)cc2)C(=O)/C(=C/c2ccc(OC)cc2)C1 | 50.2% | 17.1% | 59.5% | 39.3% | 41.9% | -0.589% (active) | 6.4% (active) | 27.3% | -16.7% (active) | -14.8% (active) | 19.6% | 95% | 58% | 26.9% | 17.2% | 0.817% (active) | -15.8% (active) | 21.7% | 43.7%
CC(=O)N(C)c1ccc(Nc2ccc(Nc3ccc(N(C)C(C)=O)cc3)c3c2C(=O)c2ccccc2C3=O)cc1 | 71.4% | 25.9% | 79% | 64.3% | 30.2% | 110% | 55.7% | 56.8% | 72.6% | 53.5% | 71.2% | 97.1% | 63.7% | 78.2% | 32.6% | 78.7% | 58.3% | 86% | 54.7%
CCCC(F)C(=O)O (centres undefined) | 100% | 77.7% | 98% | 106% | 86.2% | 98.5% | 94.5% | 93% | 91.2% | 98.4% | 98.2% | 115% | 106% | 98.3% | 107% | 116% | 100% | 108% | 97.7%
CCCCCCCCCCCC[n+]1ccc(C(N)=O)cc1 | 12.3% | 64.4% | -28% (active) | 87.5% | 41.1% | 78.9% | 13% | 13.6% | 14.5% | -6.05% (active) | 16.1% | 20.5% | 48.8% | 45.5% | -18.7% (active) | 23.2% | 31.3% | 103% | 38.8%
CC(C)(C#N)Nc1ccccc1 | 98.8% | 103% | 115% | 97.8% | 83.5% | 103% | 97.1% | 102% | 116% | 105% | 105% | 100% | 99.5% | 106% | 121% | 124% | 105% | 116% | 102%
COc1ccc(/C=C2/CN(CCC#N)C/C(=C\c3ccc(OC)cc3)C2=O)cc1 | -57% (active) | -43.8% (active) | 16.2% | 8.83% (active) | -19.4% (active) | 56.3% | 0.103% (active) | 3.59% (active) | -2.63% (active) | -17.2% (active) | 1.11% (active) | 59.7% | 17.3% | 13.4% | 7.88% (active) | -26% (active) | 33.1% | 7.02% (active) | 39.4%
